Bioassay records: PubChem BioAssay, several laboratories
The list is not random: actives were taken first. Their share in the collection is about 10%.
p97 inhibitor – blocks human p97 ATPase activity; P55072; recombinant p97 ATPase, Kinase-Glo ATP luminescence, 3 h; inhibition, % at 8 µM; 220,000 tested, 0.42% active; AID 1481; in the data active means inhibition above about 15%;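 further: 0% = DMSO vehicle and 100% = wells lacking enzyme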
Insulin prom inh – TRM-6 insulin promoter activity inhibition | TRM-6 cells (human fetal islet line), insulin promoter-eGFP reporter, imaging; reporter expression induced with tamoxifen | inhibition, % at 2 µM | 130,000 tested, 0.9% active | AID 1273;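 active means inhibition above the mean plus 3 SD, with well images judged a real hit on visual review, cut at about 60% in these data, passing the limit was not always enough; inconclusive means inhibition over the cutoff but images rejected on review; inactive means inhibition not above the cutoff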
ROMK primary – modulators of human ROMK potassium channel; 130,000 tested, 2% active; B-score at 10 µM; Tet-inducible ROMK, thallium flux fluorescence; actives lie on both sides; P48048;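 active means signal ratio slope over the read window, or its plate-corrected B-score, at least 3 SD from the plate mean, either direction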;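 further: B-score of the F/F0 ratio slope over 7 to 12 s after thallium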
Target sequence (P48048 whole entry, looked up): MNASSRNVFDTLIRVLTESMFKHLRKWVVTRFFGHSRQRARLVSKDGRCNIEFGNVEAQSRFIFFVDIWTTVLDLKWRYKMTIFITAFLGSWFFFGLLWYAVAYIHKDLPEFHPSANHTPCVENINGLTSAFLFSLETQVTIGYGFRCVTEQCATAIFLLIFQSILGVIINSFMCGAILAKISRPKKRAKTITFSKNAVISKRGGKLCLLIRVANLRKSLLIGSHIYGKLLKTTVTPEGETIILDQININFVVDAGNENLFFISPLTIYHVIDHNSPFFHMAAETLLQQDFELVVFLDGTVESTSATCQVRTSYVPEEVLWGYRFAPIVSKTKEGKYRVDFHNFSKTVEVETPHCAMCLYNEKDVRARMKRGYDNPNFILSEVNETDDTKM
L major viab – reduces viability of Leishmania major promastigotes. resazurin fluorescence viability. inhibition, % at 10 µM. 200,000 tested, 9% active. AID 1063; in the data active means inhibition above about 50%;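 further: promastigotes grown with compound for 44 hours at 28 °C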
HCT116 bCat-KO – beta-catenin-lacking colon tumor cell growth suppression; HCT116 beta-catenin knockout viability, CellTiter-Glo, 60 h; stronger effect = lower value; AID 818; viability, % at 10 µM; 140,000 tested, 1.5% active;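 active means viability at or under a set limit, the compound median less 4 SD, cut at about 6% in these data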;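 further: 0% = Hyamine 1622 control at 20 µM and 100% = untreated cell control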
PTEN del growth – growth suppressors of cells with PTEN tumor suppressor deletion | HCT116 PTEN-null viability, CellTiter-Glo, 60 h; stronger effect = lower value | viability, % at 10 µM | 140,000 tested, 1.2% active;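 active means viability at or below a set limit, 4 SD under the median of all tested compounds, cut at about 3.7% in these data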;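 further: PTEN knockout HCT116 line with beta catenin targeted HCT116 as companion control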
ROMK retest – retested hit modulating human ROMK potassium channel. AID 1917. normalized thallium flux (F/F0 slope) at 10 µM. ROMK thallium flux, fluorescence ratio; stronger effect = lower value. 3,000 tested, 54% active. shares compounds with ROMK primary;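 active means Flux at 10 µM at least 3 SD below or above vehicle control mean in one or both replicates; inconclusive means no clear call, values can overlap the other calls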
Active calls of the source: *; ? = inconclusive; . = no result shown.

SMILES | p97 inhibitor | Insulin prom inh | ROMK primary | L major viab | HCT116 bCat-KO | PTEN del growth | ROMK retest
Cc1c(CN(C)C)c2c(n1Cc1ccccc1)C(=O)c1ccc(Br)cc1-2 | -1 | -12 | -0.1 | 48 | 10 | 8 | .
COC(=O)CSC1=C(C#N)C(c2ccc(C)o2)CC(=O)N1 (centres undefined) | -3 | . | 2.7* | -6 | . | . | 0.077
O=C(c1ccccc1)N1CCN(C2CCCCCC2)CC1 | -6 | -11 | -0.48 | 43 | 82 | 95 | .
CCOc1ccc(-c2nnc(-c3cccnc3)o2)cc1OCC | -4 | 64 | 1.6 | 31 | 92 | 98 | .
CC(=O)c1sc(NC(=O)c2c(F)cccc2F)nc1-c1ccccc1 | 5 | 5 | -12* | -7 | . | . | 0.078
O=P(OC1CCCCC1)(OC1CCCCC1)C(Nc1ccccc1)c1cccnc1 (centres undefined) | -1 | . | . | . | . | . | ?
CN(C)C1C(=O)c2ccccc2C1=O | 6 | 34 | . | -1 | 93 | 104 | .
S=C(NCc1ccc2c(c1)OCO2)NC1CC1 | 1 | . | -19* | 0 | . | . | 0.089
O=C(Cn1c(C(F)(F)F)nc2ccccc21)NCCN1CCCC1 | 5 | 46 | . | 0 | 104 | 105 | .
O=C(CC1=NCCNC(c2ccccc2)C1)c1ccccc1O (centres undefined) | 1 | . | -2.3* | 22 | 40 | 40 | ?
Cc1cc(C)cc(NC(=S)Nc2ccc(Cl)c(Cl)c2)c1 | 1 | -10 | 0.59 | 41 | . | . | .
c1ccc2c(-c3[nH]ncc3CNCCCn3ncc4ccccc43)cccc2c1 | 6 | . | -1.8* | 77* | . | . | ?
CCOc1ccc(C2CC(c3cccc(OC)c3OC)n3nnnc3N2)cc1Cl (centres undefined) | 3 | . | -0.031 | 12 | 83 | 86 | .
CCCC(=O)Nc1cccc(NC(=O)c2cccc([N+](=O)[O-])c2C)c1 | -3 | 13 | . | 38 | 98 | 97 | .
Cc1cnc(NC(=O)c2cccc(S(=O)(=O)N3CC(C)OC(C)C3)c2)s1 (centres undefined) | -1 | . | -1.8 | 15 | . | . | .
CN1CCN(C(=O)/C(C#N)=C/c2ccc(F)cc2)CC1 | 7 | . | -2.7* | 10 | . | . | 0.047*
CCOC(=O)c1cc(C(C)(C)C)oc1CNC(=O)c1c(C)oc2c1CCCC2 | -8 | -493 | -0.74 | 5 | 81 | 75 | .
c1ccc(Cn2c(-c3cncs3)nc3ccccc32)cc1 | 1 | -38 | -2.5* | 4 | 88 | 79 | 0.06*
CCOC(=O)c1cn2nc(Oc3ccc(C#N)cc3)ccc2n1 | 3 | . | 0.44 | . | . | . | .
Cc1onc(-c2ccccc2)c1C(=O)Nc1cc(C(F)(F)F)ccc1N1CCOCC1 | 1 | . | . | 24 | 13 | 13 | .
Nc1nc(-c2ccco2)nn1C(=O)c1ccc([N+](=O)[O-])cc1 | 3 | . | -0.47 | -6 | . | . | .
COc1ccc(NC(=O)c2ccc(-c3ccc(C)c4ccccc34)o2)cc1 | 3 | 14 | 1.7* | 16 | 86 | 97 | 0.075
CNc1ccc(/C=C(\C#N)c2ccccn2)cc1[N+](=O)[O-] | -3 | . | -0.14 | 0 | . | . | .
COc1cccc(/C=N/NC(=O)c2ccoc2C)c1 | -9 | . | . | . | . | . | .
COc1ccc(N(CC(=O)NCCc2ccc(Cl)cc2)S(=O)(=O)c2c(C)[nH]c(=O)[nH]c2=O)cc1 | 2 | -43 | 0.47 | -1 | . | . | .
SMILES | p97 inhibitor | Insulin prom inh | ROMK primary | L major viab | HCT116 bCat-KO | PTEN del growth | ROMK retest
C=CCN1C(=O)NC(c2ccc(OC)cc2)(C(F)(F)F)S/C1=C(\C#N)c1nnc(N2CCOCC2)n1-c1ccccc1 (centres undefined) | -3 | -15 | -0.58 | -3 | 86 | 88 | .
COC(=O)N/N=C/c1cc(C)n(-c2ccccc2)c1C | -6 | . | 0.86 | 11 | 89 | 83 | .
O=S(=O)(NCc1ccccc1)c1ccc(Cl)cc1 | -3 | 42 | -0.029 | 0 | 98 | 97 | .
CC(C)(C)c1oc(C(=O)O)cc1CN1CCOCC1 | 6 | . | . | . | . | . | .
COc1ccccc1N1CCN(C(=O)CCCn2nc(C)c([N+](=O)[O-])c2C)CC1 | 3 | . | . | 0 | . | . | .
Cc1ccc(-c2csc(NC(=S)NC(=O)c3ccco3)n2)cc1 | 3 | 29 | 0.77 | -8 | 94 | 85 | .
O=C(CN1C(=O)CC(c2ccccc2)S(=O)(=O)c2ccccc21)N1CCOCC1 (centres undefined) | 0 | -7 | 0.21 | -5 | . | . | .
NC(N)=N/N=C/c1ccc2cccc(OCc3ccccc3)c2n1 | 6 | . | -3.7* | . | . | . | 0.049*
O=C(NC1CCCC1)C(=O)N(Cc1cccnc1)C(C(=O)NCC1CCCO1)c1ccco1 (centres undefined) | 1 | 26 | -0.56 | -6 | . | . | .
COC(=O)c1ccc2c(=O)n(CC3CCCO3)c(SCC(=O)Nc3ccc(OC)cc3OC)nc2c1 (centres undefined) | 6 | . | . | . | . | . | .
CCOc1cc(N2CCOCC2)c(OCC)cc1NC(=O)CN1C(=O)C2C3C=CC(C3)C2C1=O (centres undefined) | 2 | . | 1.5 | -6 | . | . | .
COc1cccc(/C=C2\SC(=S)N(N3C(=O)CCCC3=O)C2=O)c1 | 2 | . | -2.7* | 7 | . | . | 0.049*
FC(F)(Cl)c1nnc2ccc(Cl)nn12 | 0 | 10 | -0.42 | 0 | . | . | .
CCOc1cccc(OCCCOc2ccccc2)c1 | 0 | 14 | 0.16 | -4 | 95 | 88 | .
CCOc1cc(-c2cc(-c3ccc(N)cc3)nc(N)c2C#N)ccc1O | 13 | 24 | 5* | 9 | 39 | 43 | 0.09
COc1cc(CNc2ccc(N3CCCC3)cc2)ccc1OCc1ccccc1 | 7 | . | . | -1 | 10 | 14 | .
CC1=Nc2cc(C(=O)NCCCOC(C)C)ccc2Sc2ccc(C)cc21 | -2 | -172 | 4.3* | 5 | . | . | 0.091
COc1ccc(N2C(=O)CN(Cc3ccc(OC)c(OC)c3)C2=S)cc1 | 4 | -5 | -0.091 | 26 | . | . | .
CC(=O)NCCNC(=O)[C@H](Cc1ccccc1)NC(=O)c1cccs1 | 3 | -3 | 2.4* | 0 | 98 | 105 | 0.078
COC(=O)c1sccc1N/N=C/c1cccc(Oc2ccccc2)c1 | -1 | 44 | 0.77 | 2 | 46 | 44 | .
CC(C)CCNC(=O)CCSCCC(=O)NCCC(C)C | 3 | 20 | 0.58 | -4 | 92 | 97 | .
COc1ccc(NC(=O)C(c2cc3c(cc2[N+](=O)[O-])OCO3)N(C)Cc2ccccc2)cc1 (centres undefined) | -6 | -30 | -1.2 | 7 | 70 | 65 | .
C=CCN(c1ccccc1)S(=O)(=O)c1cccc(C(=O)Nc2nc3ccccc3[nH]2)c1 | 1 | . | . | 28 | 81 | 81 | .
COc1ccccc1C1=NC(c2ccc(C)cc2)N=C1C (centres undefined) | 1 | . | -2.7* | 10 | . | . | 0.075
CCC(C)(C)n1nnnc1C(C(C)C)N(CCN1CCOCC1)Cc1cc2cccc(C)c2[nH]c1=O (centres undefined) | -2 | -40 | -2.9* | 32 | 63 | 74 | 0.055*
